Compound activity: PubChem BioAssay, several laboratories
This is a sample that favours compounds with a hit; in the whole collection about 9.6% have one here.
PLAP act: activates human placental alkaline phosphatase; P05187; purified PLAP enzyme, luminescent substrate read-out; stronger effect = higher value; activation fold at 20 µM; 1.2% of 96,000 active; AID 696; in the data active = activation fold above about 2
Target sequence (P05187 whole entry, looked up): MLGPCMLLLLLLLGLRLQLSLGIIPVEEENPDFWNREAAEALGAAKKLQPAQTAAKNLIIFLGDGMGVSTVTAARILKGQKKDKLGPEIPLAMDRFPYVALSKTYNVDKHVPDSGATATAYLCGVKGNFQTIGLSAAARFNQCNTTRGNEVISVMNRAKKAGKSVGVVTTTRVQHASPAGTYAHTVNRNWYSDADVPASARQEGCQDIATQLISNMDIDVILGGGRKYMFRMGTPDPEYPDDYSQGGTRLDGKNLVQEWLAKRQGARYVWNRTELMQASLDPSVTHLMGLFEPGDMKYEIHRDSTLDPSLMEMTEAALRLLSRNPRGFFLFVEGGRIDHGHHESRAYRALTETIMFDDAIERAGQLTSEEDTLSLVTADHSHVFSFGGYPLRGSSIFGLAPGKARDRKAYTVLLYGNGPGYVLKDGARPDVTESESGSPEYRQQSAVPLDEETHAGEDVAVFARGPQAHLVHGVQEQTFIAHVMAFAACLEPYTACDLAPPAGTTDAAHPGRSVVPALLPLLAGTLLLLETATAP
PostGolgi yeast: growth inhibition of a yeast mutant, post-Golgi transport screen | post-Golgi transport phenotypic cell assay | 0.9% of 98,000 active | AID 739 | inhibition, % at 10 µM;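 also: yeast cells grown in 1536-well plates; yeast grown about 18 h at 30C before absorbance read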
Cav32 inh: human Cav3.2 channel inhibition, primary screen; B-score at 10 µM; 4% of 100,000 active; Cav3.2-expressing cells, Fluo-4 calcium fluorescence FDSS; stronger effect = lower value; O95180; AID 449739;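 active = single-dose well whose peak fluorescence ratio is a statistical outlier from its plate by either plate-standardised score or position-corrected B-score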
DAT uptake mod: modulates human dopamine transporter uptake under cocaine | B-score at 10 µM | Q01959 | LLC-PK1 hDAT cells, [14C]-dopamine uptake with cocaine IC80; actives deviate in either direction | AID 449768 | 1.3% of 110,000 active;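 active = Z score or B-score, a plate-position-corrected score, falls beyond the plate's 99.7% confidence bounds, in either direction; inactive = both scores lie inside the 99.7% bounds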;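 also: scored against the spread of the other compound wells on the same plate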
PostGolgi ctrl: inhibits growth of the yeast control strain; efflux-deficient yeast background strain, growth absorbance A615, 16 h; inhibition, % at 10 µM; 5% of 98,000 active
The depositor's hits bear a star; · = no result given. Rule as the data show it, unless noted: active = inhibition above about 30%; inactive = the rest.

SMILES	PLAP act	PostGolgi yeast	Cav32 inh	DAT uptake mod	PostGolgi ctrl
O=C(Nc1cccc2ccccc12)c1ccc(Cn2cc(Cl)cn2)cc1	1	-18.9	-3.87*	0.107	38.5*
CCOC(=O)c1cnc(SC)nc1Oc1cccc(NS(=O)(=O)c2ccc(C)cc2)c1	1.2	-1.3	-2.5	0.301	2.8
CC1Cc2ccccc2N1C(=O)CSc1nnnn1C(C)C (stereo not given)	1.4	-4.2	0.0732	-0.703	-0.9
C=CCOC(=O)C1=C(C)NC(SCC(=O)Nc2ccccc2)=C(C#N)C1c1ccco1 (stereo not given)	1.1	11.7	-0.204	·	2.9
CCC(C)NS(=O)(=O)c1ccc(OCC(=O)NCc2ccco2)cc1 (stereo not given)	0.9	7.2	0.475	0.0965	-6.7
CC1CCc2c(sc(NC(=O)CN3CCN(C(=O)c4ccco4)CC3)c2C#N)C1 (stereo not given)	1.5	15.4	-0.664	1.18	27.5
CCCCCCCC(=O)NC(Nc1ccc(S(N)(=O)=O)cc1)C(Cl)(Cl)Cl (stereo not given)	1.3	2.6	-4.45	-8.29*	15.0
Cc1sc(NC(=O)CSc2nnc(-c3ccc(F)cc3)o2)c(C#N)c1C	1.2	-2.5	·	0.203	4.8
Cc1ccc2nc(SCC(=O)Nc3ccc4sc(C)nc4c3)c(C#N)cc2c1	0.9	-3.1	0.111	-0.48	1.6
O=C(Nc1cc(C(F)(F)F)ccc1Cl)C1CCN(c2nnc(-n3cccc3)s2)CC1	·	6.0	-1.92	-0.0585	39.3*
COc1cccc(/C=N/NC(=O)c2ccc(-c3ccccc3)cc2)c1O	2.1*	9.2	0.363	1.02	-3.7
Cc1ccc(-c2noc(CN(C(=O)CCCCCN3C(=O)c4ccccc4C3=O)C(C)C)n2)cc1	1.4	-3.6	-4.85*	1.76	24.2
CC1CCCC(NC(=O)CSc2nnnn2C)C1C (stereo not given)	0.9	-4.2	-4.68*	-0.385	-0.5
CCCn1nnc(NC(=O)c2ccc(-c3ccccc3)cc2)n1	0.9	-0.8	0.139	0.197	5.6
Cc1c(C2N3CC4(C)CN2CC(C)(C3)C4=O)c2ccccc2n1C (stereo not given)	0.9	0.7	-0.37	1.53	9.1
Cn1cc(C(=O)c2ccc(Cl)cc2)cc1-c1nc2ccccc2n1C	1	9.0	·	0.245	40.0*
Cc1ccc(NC(=O)Cn2cccc2)cc1Cl	1.4	-4.7	0.000235	0.38	1.0
Cc1cc(NC(=O)CSc2nc3ccccc3c(=O)n2Cc2ccccc2)no1	0.9	-2.2	-0.0268	-8.15*	2.4
Cc1ccc(S(=O)(=O)Nc2ccnc3ccccc23)cc1	1	-1.9	-0.243	-8*	4.3
Cc1ccc(CNC(=O)C2CC3Cn4c(nc5cc(Cl)c(Cl)cc54)C3N2C)o1 (stereo not given)	·	·	0.618	0.289	·
Cc1cc(C(=O)Nc2ccc(S(=O)(=O)Nc3nccs3)cc2)c(C)o1	1.6	-2.1	-0.0704	-0.485	-0.8
COc1ccccc1-c1cc(C(=O)N2CCc3ccccc3C2)c2ccccc2n1	1.2	1.1	·	·	52.5*
COc1ccc(-c2nnc(SCC(=O)N3CCc4ccccc4C3)o2)cc1	1.5	-7.0	-1.11	3.16*	-1.8
COc1ccc(S(=O)(=O)Nc2ccccc2C(=O)NCc2ccco2)cc1Br	1.5	0.7	-3.79*	-0.00112	1.2
COc1ccc(CNC(=O)c2nnn(Cc3ccc(OC)cc3)c2N)cc1	·	5.3	-5.24*	-0.0347	0.5
SMILES	PLAP act	PostGolgi yeast	Cav32 inh	DAT uptake mod	PostGolgi ctrl
CC12CC3CC(C)(C1)CC(C(=O)NC(=S)N1CCOCC1)(C3)C2	1	-0.5	-1.47	-0.564	1.1
N#Cc1c(-c2cccs2)cc(C2CC2)nc1SCC(N)=O	1	-0.6	-0.0372	1.11	3.5
CCOc1ccc2nc(NC(NC(=O)CC)(C(=O)OC)C(F)(F)F)sc2c1 (stereo not given)	1.6	-7.1	0.0144	-0.47	-4.9
Cc1sc(NC(=O)CSc2nc(N)n(CC(=O)c3ccccc3)n2)c(C#N)c1C	1.4	-1.1	-0.277	0.497	8.2
CCOC(=O)Cc1c(C)nc2c(-c3cccc(Br)c3)c[nH]n2c1=O	1.1	10.5	-5.84*	0.99	22.9
CC(C)Cc1cc(C(=O)Nc2cc(C(F)(F)F)ccc2Cl)no1	0.9	-7.7	0.0773	-1.65	-5.2
